Measurements: PMC4081100, “A DNA-binding-site landscape and regulatory network analysis for NAC transcription factors in Arabidopsis thaliana”

Columns and labels:
Assay in all cases: universal protein binding microarray (PBM); transcription factors of Arabidopsis thaliana; high values mean tight binding
Conditions in all cases: protein: recombinant; tags: GST; chain copies: 2; dsDNA, one strand shown
GST-ANAC092(1-176) = target: T1, GST-ANAC092(1-176) (Arabidopsis thaliana, UniProt Q9FKA0 1-176)
T1 sequence: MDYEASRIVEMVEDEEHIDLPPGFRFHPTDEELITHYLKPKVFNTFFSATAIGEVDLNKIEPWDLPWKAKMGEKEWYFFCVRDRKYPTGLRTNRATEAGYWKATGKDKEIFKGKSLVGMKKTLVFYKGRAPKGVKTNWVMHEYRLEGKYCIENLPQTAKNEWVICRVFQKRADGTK
Procedure, shortened: (§1)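 GST-tagged NAC-domain, full-length or DNA-binding-domain proteins were induced in cells, with zinc acetate added for zinc-finger proteins. They were purified on glutathione–Sepharose 4B and quantified by A280 or anti-GST western blot. Each was applied at 200 to 500 nM final, in duplicate, to custom all-10-mer Agilent 4 × 180K arrays made double-stranded by primer extension, with gapped and ungapped 8-mers scored. Binding is the normalised enrichment score (E-score).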

GST-ANAC019 NAC domain = target: T2, GST-ANAC019 NAC domain (Arabidopsis thaliana, UniProt Q9C932 14-162)
T2 sequence: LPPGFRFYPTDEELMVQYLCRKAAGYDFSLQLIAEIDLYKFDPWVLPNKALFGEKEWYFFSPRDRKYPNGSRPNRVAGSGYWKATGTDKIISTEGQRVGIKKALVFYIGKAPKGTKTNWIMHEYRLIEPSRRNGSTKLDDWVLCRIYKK
Procedure, shortened: as §1

GST-ANAC055(1-171) = target: T3, GST-ANAC055(1-171) (Arabidopsis thaliana, UniProt Q9LDY8 1-171)
T3 sequence: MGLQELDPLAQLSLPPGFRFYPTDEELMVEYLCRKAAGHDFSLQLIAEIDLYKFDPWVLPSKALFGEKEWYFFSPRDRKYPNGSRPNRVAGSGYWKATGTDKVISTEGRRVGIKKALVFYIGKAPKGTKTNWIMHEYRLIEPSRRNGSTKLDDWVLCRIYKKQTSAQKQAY
Procedure, shortened: as §1

GST-ATAF1 NAC domain = target: T4, GST-ATAF1 NAC domain (Arabidopsis thaliana, UniProt Q39013 7-158)
T4 sequence: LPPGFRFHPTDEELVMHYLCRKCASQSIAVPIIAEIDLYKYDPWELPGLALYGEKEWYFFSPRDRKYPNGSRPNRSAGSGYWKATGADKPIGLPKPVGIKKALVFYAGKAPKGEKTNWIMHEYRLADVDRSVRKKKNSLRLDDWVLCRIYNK
Procedure, shortened: as §1

[1] = target: T5, GST-ANAC092(1-285) full length (Arabidopsis thaliana, UniProt Q9FKA0 1-285)
T5 sequence: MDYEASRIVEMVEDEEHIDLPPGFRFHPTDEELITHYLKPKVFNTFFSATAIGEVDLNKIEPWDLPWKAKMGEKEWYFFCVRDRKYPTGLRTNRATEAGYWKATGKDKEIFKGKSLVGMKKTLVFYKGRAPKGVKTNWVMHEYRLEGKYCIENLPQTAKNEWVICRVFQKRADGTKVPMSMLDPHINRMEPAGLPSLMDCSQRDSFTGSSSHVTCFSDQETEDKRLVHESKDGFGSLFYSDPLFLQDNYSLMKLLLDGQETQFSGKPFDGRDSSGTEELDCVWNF
Procedure, shortened: as §1

GST-NAP(1-166) = target: T6, GST-NAP(1-166) (Arabidopsis thaliana, UniProt O49255 1-166)
T6 sequence: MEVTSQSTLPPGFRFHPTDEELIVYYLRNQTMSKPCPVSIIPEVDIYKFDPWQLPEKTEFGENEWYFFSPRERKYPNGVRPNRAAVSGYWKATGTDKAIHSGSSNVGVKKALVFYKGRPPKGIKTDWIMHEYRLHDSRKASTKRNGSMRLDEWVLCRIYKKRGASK
Procedure, shortened: as §1

GST-NST2(1-184) = target: T7, GST-NST2(1-184) (Arabidopsis thaliana, UniProt Q9M274 1-184)
T7 sequence: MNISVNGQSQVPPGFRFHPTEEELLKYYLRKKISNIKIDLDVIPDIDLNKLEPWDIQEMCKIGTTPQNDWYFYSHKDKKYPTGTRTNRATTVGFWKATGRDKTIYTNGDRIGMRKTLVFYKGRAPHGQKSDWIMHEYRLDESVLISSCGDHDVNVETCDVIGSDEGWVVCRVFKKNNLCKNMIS
Procedure, shortened: as §1

GST-NTL8 NAC domain = target: T8, GST-NTL8 NAC domain (Arabidopsis thaliana, UniProt Q9XIN7 14-156)
T8 sequence: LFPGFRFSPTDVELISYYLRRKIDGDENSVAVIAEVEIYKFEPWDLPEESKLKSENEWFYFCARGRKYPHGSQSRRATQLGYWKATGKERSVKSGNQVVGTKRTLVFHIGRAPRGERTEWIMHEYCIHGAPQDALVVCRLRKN
Procedure, shortened: as §1

GST-SND1(1-203) = target: T9, GST-SND1(1-203) (Arabidopsis thaliana, UniProt Q9LPI7 1-203)
T9 sequence: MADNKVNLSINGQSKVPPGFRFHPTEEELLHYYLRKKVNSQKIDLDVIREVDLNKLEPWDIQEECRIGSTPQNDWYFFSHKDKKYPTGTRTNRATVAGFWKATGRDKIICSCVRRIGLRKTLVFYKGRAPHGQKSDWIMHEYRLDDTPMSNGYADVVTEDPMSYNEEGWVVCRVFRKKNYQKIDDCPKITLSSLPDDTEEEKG
Procedure, shortened: as §1

GST-VND3 NAC domain = target: T10, GST-VND3 NAC domain (Arabidopsis thaliana, UniProt Q9FH59 12-162)
T10 sequence: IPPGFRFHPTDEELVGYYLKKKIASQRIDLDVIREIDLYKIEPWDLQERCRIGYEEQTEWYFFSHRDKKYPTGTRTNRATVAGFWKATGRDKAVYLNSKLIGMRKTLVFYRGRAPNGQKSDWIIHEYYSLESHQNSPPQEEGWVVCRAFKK
Procedure, shortened: as §1

GST-VND7 NAC domain = target: T11, GST-VND7 NAC domain (Arabidopsis thaliana, UniProt Q9C8W9 9-158)
T11 sequence: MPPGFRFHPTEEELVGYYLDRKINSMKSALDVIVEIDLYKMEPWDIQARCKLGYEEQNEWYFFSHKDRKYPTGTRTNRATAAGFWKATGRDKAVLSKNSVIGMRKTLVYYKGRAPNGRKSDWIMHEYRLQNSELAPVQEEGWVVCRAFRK
Procedure, shortened: as §1

| Sequence | binding signal (GST-ANAC092(1-176)) [E-score] | binding signal (GST-ANAC019 NAC domain) [E-score] | binding signal (GST-ANAC055(1-171)) [E-score] | binding signal (GST-ATAF1 NAC domain) [E-score] | binding signal [1] [E-score] | binding signal (GST-NAP(1-166)) [E-score] | binding signal (GST-NST2(1-184)) [E-score] | binding signal (GST-NTL8 NAC domain) [E-score] | binding signal (GST-SND1(1-203)) [E-score] | binding signal (GST-VND3 NAC domain) [E-score] | binding signal (GST-VND7 NAC domain) [E-score] |
| --- | --- | --- | --- | --- | --- | --- | --- | --- | --- | --- | --- |
| TGCGTAAA | 0.396 | 0.205 | 0.131 | 0.216 | 0.386 | 0.162 | 0.291 | 0.0652 | 0.447 | 0.26 | 0.244 |
| GTAACGTA | 0.451 | 0.367 | 0.189 | 0.322 | 0.467 | 0.315 | 0.321 | 0.13 | 0.489 | 0.338 | 0.402 |
| ACGGCACT | 0.331 | 0.467 | 0.449 | 0.454 | 0.393 | 0.425 | 0.187 | 0.0691 | 0.174 | 0.402 | 0.453 |
| TCACGTAA | 0.443 | 0.47 | 0.424 | 0.324 | 0.445 | 0.405 | 0.269 | 0.209 | 0.326 | 0.441 | 0.44 |
| ACGGCAAT | 0.298 | 0.409 | 0.375 | 0.283 | 0.366 | 0.236 | 0.286 | 0.188 | 0.226 | 0.3 | 0.317 |
| GCACGTAA | 0.461 | 0.478 | 0.433 | 0.381 | 0.467 | 0.427 | 0.218 | 0.189 | 0.225 | 0.454 | 0.454 |
| ACACGGCA | 0.481 | 0.485 | 0.479 | 0.446 | 0.481 | 0.457 | 0.245 | 0.0652 | 0.148 | 0.463 | 0.481 |
| CACGTTAC | 0.467 | 0.241 | 0.293 | 0.287 | 0.476 | 0.221 | 0.328 | 0.0995 | 0.432 | 0.319 | 0.275 |
| ACACGTTA | 0.482 | 0.165 | 0.3 | 0.35 | 0.485 | 0.222 | 0.358 | – | 0.413 | 0.277 | 0.237 |
| ACGGCAAC | 0.401 | 0.386 | 0.375 | 0.288 | 0.42 | 0.264 | 0.264 | – | 0.246 | 0.326 | 0.331 |
| AGACGTAA | 0.425 | 0.453 | 0.389 | 0.437 | 0.424 | 0.456 | 0.282 | 0.139 | 0.408 | 0.42 | 0.42 |
| ATTGCGTA | 0.482 | 0.375 | 0.333 | 0.32 | 0.485 | 0.423 | 0.409 | 0.0931 | 0.491 | 0.444 | 0.453 |
| ATACGGAA | 0.33 | 0.436 | 0.394 | 0.332 | 0.399 | 0.372 | 0.223 | 0.0989 | 0.219 | 0.371 | 0.38 |
